Test results from PubChem BioAssay (EPA / NIEHS).
Calls of active or inactive are those of the source. Rule for the calls: active = hit-call score of the fitted dose curve at least 0.9, where 1 is the maximum; inactive = score below 0.9.

Assays:
Conditions in all cases: mRNA level, 48 h; actives raise or lower the signal
HGF (gene 3082) = experiment: LTEA_HepaRG_HGF: Life Technologies and Expression Analysis (LTEA) Assay for Hepatocyte Growth Facto (HGF) using HepaRG (AID 2283505)
Outline: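 Read-out is HGF transcript level by qRT-PCR, normalized to three housekeeping genes, fitted bidirectionally against 0.5% DMSO vehicle. Human HepaRG cells received test chemicals for 48 h at up to 100 uM.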

[1] = read-out: Insulin Like Growth Factor 1 (IGF1), IGF1 (gene 3479); experiment: LTEA_HepaRG_IGF1: Life Technologies and Expression Analysis (LTEA) Assay for Insulin Like Growth Factor 1 (IGF1) using HepaRG (AID 2283506)
Outline: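 Cells are thawed, plated and cultured 48 h, then exposed in duplicate to chemical (highest 100 uM, half-log steps, 0.5% DMSO) for another 48 h. Total RNA is analysed by Fluidigm qRT-PCR for IGF1 expression relative to vehicle.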

[2] = read-out: Intercellular Adhesion Molecule 1 (ICAM1), ICAM1 (gene 3383); experiment: LTEA_HepaRG_ICAM1: Life Technologies and Expression Analysis (LTEA) Assay for Intercellular Adhesion Molecule 1 (ICAM1) using HepaRG (AID 2283507)
Outline: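 Readout is qRT-PCR mRNA level, normalized to three housekeeping genes and fitted bidirectionally against 0.5% DMSO vehicle. Human HepaRG cultures received compound for 48 h, top concentration 100 uM with half-log dilutions.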

[3] = read-out: Insulin-like growth factor-binding protein 1 (IGFBP1), IGFBP1 (gene 3484); experiment: LTEA_HepaRG_IGFBP1: Life Technologies and Expression Analysis (LTEA) Assay for Insulin-like growth factor-binding protein 1 (IGFBP1) using HepaRG (AID 2283508)
Outline: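 Thawed HepaRG cells are plated for 48 h, switched to serum-free induction medium, then dosed in duplicate for another 48 h (100 uM top, half-log steps). Lysates in RLT go to qRT-PCR, and gain or loss of signal is fitted relative to vehicle.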

[4] = read-out: Interleukin 6 (IL6), IL6 (gene 3569); experiment: LTEA_HepaRG_IL6: Life Technologies and Expression Analysis (LTEA) Assay for Interleukin 6 (IL6) using HepaRG (AID 2283509)
Outline: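 Changes in IL6 mRNA, up or down relative to 0.5% DMSO controls, were derived from concentration-response curves in human HepaRG cells treated for 48 h at up to 100 uM, with ACTB, GAPDH and POLR2A as normalizers.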

[5] = read-out: Potassium channel subfamily K member 1 (KCNK1), KCNK1 (gene 3775); experiment: LTEA_HepaRG_KCNK1: Life Technologies and Expression Analysis (LTEA) Assay for Potassium channel subfamily K member 1 (KCNK1) using HepaRG (AID 2283511)
Outline: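 Human HepaRG cultures receive test chemicals for 48 h in 0.5% DMSO, top concentration 100 uM with half-log dilutions. Induction or suppression of KCNK1 mRNA relative to DMSO is derived by bidirectional fitting of qRT-PCR data.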

[6] = read-out: Keratin 19 (KRT19), KRT19 (gene 3880); experiment: LTEA_HepaRG_KRT19: Life Technologies and Expression Analysis (LTEA) Assay for Keratin 19 (KRT19) using HepaRG (AID 2283512)
Outline: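 KRT19 transcript levels, measured by Fluidigm qRT-PCR against three housekeeping genes, are fitted for gain or loss of signal relative to DMSO. Human HepaRG cells receive test chemicals (top 100 uM, half-log steps, 0.5% DMSO) for 48 hours.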

[7] = read-out: JUN Transcription Factor, JUN (gene 3725); experiment: LTEA_HepaRG_JUN: Life Technologies and Expression Analysis (LTEA) Assay for JUN Transcription Factor using HepaRG (AID 2283513)
Outline: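 Read-out is JUN transcript level by TaqMan qRT-PCR, normalized to ACTB, GAPDH and POLR2A, after 48 h chemical treatment of HepaRG cells. Concentration-response spanned eight half-log points up to 100 uM in 0.5% DMSO.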

[8] = read-out: Lipase C (LIPC), LIPC (gene 3990); experiment: LTEA_HepaRG_LIPC: Life Technologies and Expression Analysis (LTEA) Assay for Lipase C (LIPC) using HepaRG (AID 2283514)
Outline: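 In this multiplexed gene-expression screen, human HepaRG cultures received test chemicals for 48 h across eight concentrations with 100 uM highest, in duplicate. Values reflect LIPC mRNA induction or suppression versus DMSO vehicle, from normalized qRT-PCR.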

[9] = read-out: MicroRNA 122 (MIR122), gene 406906; experiment: LTEA_HepaRG_MIR122: Life Technologies and Expression Analysis (LTEA) Assay for MicroRNA 122 (MIR122) using HepaRG (AID 2283516); note: the transcript read is the microRNA miR-122
Outline: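 Human liver HepaRG cultures receive test chemicals for 48 h at eight half-log concentrations from 100 uM. Expression is quantified by qRT-PCR with ACTB/GAPDH/POLR2A normalization and fitted bidirectionally against 0.5% DMSO.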

[10] = read-out: matrix metalloproteinase-10 (MMP10), MMP10 (gene 4319); experiment: LTEA_HepaRG_MMP10: Life Technologies and Expression Analysis (LTEA) Assay for matrix metalloproteinase-10 (MMP10) using HepaRG (AID 2283517)
Outline: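 In differentiated HepaRG cultures kept in 0.5% DMSO, test chemicals act for 48 h over an eight-point range with a top dose of 100 uM. Expression is then quantified by TaqMan RT-PCR against ACTB, GAPDH and POLR2A.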

MYC, MYC (gene 4609) = experiment: LTEA_HepaRG_MYC: Life Technologies and Expression Analysis (LTEA) Assay for MYC using HepaRG (AID 2283518)
Outline: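 HepaRG, ~100,000 cells/well, collagen I; 48 h plating; serum-free induction medium; 48 h dosing, duplicate, 100 uM top, half-log, 0.5% DMSO; total RNA → qRT-PCR MYC; gain/loss fit vs DMSO.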

[11] = read-out: matrix metalloproteinase-3 (MMP3), MMP3 (gene 4314); experiment: LTEA_HepaRG_MMP3: Life Technologies and Expression Analysis (LTEA) Assay for matrix metalloproteinase-3 (MMP3) using HepaRG (AID 2283519)
Outline: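 Human liver HepaRG cultures received chemicals (top concentration 100 uM, 0.5% DMSO) for 48 h in duplicate. MMP3 mRNA induction or loss was then assessed via TaqMan qRT-PCR with housekeeping-gene normalisation.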

[12] = read-out: Paternally Expressed 10 (PEG10), PEG10 (gene 23089); experiment: LTEA_HepaRG_PEG10: Life Technologies and Expression Analysis (LTEA) Assay for Paternally Expressed 10 (PEG10) using HepaRG (AID 2283520);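 for AC50: differentiated HepaRG human liver cells in serum-free induction medium with 0.5% DMSO; PEG10 transcript by qRT-PCR normalised to ACTB GAPDH and POLR2A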
Outline: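 Human HepaRG cultures are dosed for 48 h across an eight-point half-log series starting at 100 uM, with 0.5% DMSO as vehicle and baseline. Gain or loss of PEG10 transcript is measured by qRT-PCR and fitted in both directions.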

[13] = read-out: Nuclear factor NF-kappa-B p105 subunit (Homo sapiens) (UniProt P19838); experiment: LTEA_HepaRG_NFKB1: Life Technologies and Expression Analysis (LTEA) Assay for Nuclear Factor Kappa B Subunit 1 (NFKB1) using HepaRG (AID 2283521)
Outline: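 Human HepaRG cells receive eight half-log concentrations, highest 100 uM, for 48 h. NFKB1 expression is then quantified by qRT-PCR and analysed for up- or down-regulation relative to 0.5% DMSO vehicle.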

[14] = read-out: Protein phosphatase 2A (PPP2R4), PTPA (gene 5524); experiment: LTEA_HepaRG_PPP2R4: Life Technologies and Expression Analysis (LTEA) Assay for Protein phosphatase 2A (PPP2R4) using HepaRG (AID 2283522)
Outline: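 Cells were plated, cultured 48 h, switched to serum-free induction medium, then dosed for 48 h (8 points, max 100 uM, 0.5% DMSO). RNA was isolated and PPP2R4 expression measured by TaqMan qRT-PCR.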

[15] = read-out: Phosphatase and tensin (PTEN), PTEN (gene 5728); experiment: LTEA_HepaRG_PTEN: Life Technologies and Expression Analysis (LTEA) Assay for Phosphatase and tensin (PTEN) using HepaRG (AID 2283523)
Outline: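 Expression of PTEN is quantified in the human liver line HepaRG following two days of dosing (top concentration 100 uM, half-log dilutions, 0.5% DMSO). Values derive from bidirectional curve fitting relative to DMSO controls.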

[16] = read-out: solute carrier (SLC22A1), SLC22A1 (gene 6580); experiment: LTEA_HepaRG_SLC22A1: Life Technologies and Expression Analysis (LTEA) Assay for solute carrier (SLC22A1) using HepaRG (AID 2283524);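 for AC50: differentiated human HepaRG liver cells in serum-free induction medium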
Outline: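 Transcript induction or suppression of SLC22A1 in human HepaRG cultures is scored after 48 h chemical treatment, with DMSO (0.5%) as baseline for bidirectional fitting. Concentrations span eight half-log points topping at 100 uM.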

[17] = read-out: Interleukin 6 Receptor (IL6R), IL6R (gene 3570); experiment: LTEA_HepaRG_IL6R: Life Technologies and Expression Analysis (LTEA) Assay for Interleukin 6 Receptor (IL6R) using HepaRG (AID 2283510)
Outline: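 Cells were thawed, plated and cultured 48 h, then medium was changed to serum-free induction medium. Chemicals were added in duplicate (100 uM top, half-log steps, 0.5% DMSO) for 48 h. Lysates were analyzed by qRT-PCR for IL6R expression.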

[18] = read-out: Lipoprotein lipase (LPL), LPL (gene 4023); experiment: LTEA_HepaRG_LPL: Life Technologies and Expression Analysis (LTEA) Assay for Lipoprotein lipase (LPL) using HepaRG (AID 2283515)
Outline: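 Concentration-response testing used half-log steps from 100 uM in 0.5% DMSO on human HepaRG cells, 48 h, duplicate wells. Phenobarbital 1 mM served as induction control; LPL mRNA was normalized to ACTB, GAPDH, POLR2A.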

Measured: AC50

Chain of Nuclear factor NF-kappa-B p105 subunit (Homo sapiens) (P19838 whole entry, looked up): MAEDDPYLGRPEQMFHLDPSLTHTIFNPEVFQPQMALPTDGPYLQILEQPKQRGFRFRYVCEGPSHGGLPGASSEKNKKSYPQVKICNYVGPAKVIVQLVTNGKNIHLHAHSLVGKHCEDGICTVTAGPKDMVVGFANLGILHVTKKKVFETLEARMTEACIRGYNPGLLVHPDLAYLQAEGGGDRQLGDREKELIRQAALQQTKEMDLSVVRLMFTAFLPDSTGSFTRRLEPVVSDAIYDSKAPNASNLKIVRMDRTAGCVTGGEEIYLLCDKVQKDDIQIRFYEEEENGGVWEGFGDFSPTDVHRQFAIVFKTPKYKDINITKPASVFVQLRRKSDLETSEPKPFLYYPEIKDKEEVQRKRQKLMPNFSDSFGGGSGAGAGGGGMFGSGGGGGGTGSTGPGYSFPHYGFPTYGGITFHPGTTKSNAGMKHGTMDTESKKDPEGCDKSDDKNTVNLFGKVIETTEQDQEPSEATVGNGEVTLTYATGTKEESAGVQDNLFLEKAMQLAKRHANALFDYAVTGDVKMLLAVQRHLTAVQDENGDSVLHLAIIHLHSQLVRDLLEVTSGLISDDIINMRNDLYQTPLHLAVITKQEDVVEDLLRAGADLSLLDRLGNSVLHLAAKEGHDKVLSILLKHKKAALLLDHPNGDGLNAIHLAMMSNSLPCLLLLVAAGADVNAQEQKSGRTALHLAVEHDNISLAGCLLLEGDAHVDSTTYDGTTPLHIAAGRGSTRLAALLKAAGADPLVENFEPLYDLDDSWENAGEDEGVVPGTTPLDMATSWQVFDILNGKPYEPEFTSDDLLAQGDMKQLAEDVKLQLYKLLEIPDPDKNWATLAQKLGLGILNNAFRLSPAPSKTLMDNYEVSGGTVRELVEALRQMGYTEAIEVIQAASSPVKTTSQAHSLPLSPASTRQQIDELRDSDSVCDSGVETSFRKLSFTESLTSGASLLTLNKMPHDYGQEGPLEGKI

O=C(CCCCCCCCc1cccnc1)N1CCC(C=C(c2ccccc2)c2ccccc2)CC1
active: HGF (gene 3082) 11.9 µM | [1] 16.5 µM | [2] 16.4 µM | [3] 28.5 µM | [4] 22.6 µM | [5] 50 µM | [7] 28.5 µM | [8] 22.4 µM | [9] 26.5 µM | [10] 31.8 µM | MYC, MYC (gene 4609) 27.4 µM | [11] 86.8 µM | [12] 50 µM | [13] 31.4 µM | [14] 11.7 µM | [16] 24.4 µM
inactive: [6] | [15]

Cc1ccc(O)cc1
inactive: all assays above

CCOC(=O)c1ccc(C2CCC(NC[C@H](O)COc3ccc(O)c(NS(C)(=O)=O)c3)CC2)cc1 (stereo partly drawn)
active: [6] 2.04 µM
not listed: [4] | [13]
inactive: all other assays above

CC(C)=CCC/C(C)=C/CO
not listed: [17]
inactive: all other assays above

O=c1[nH]c2ccc(S(=O)CCN3CCC(Cc4ccc(F)cc4)CC3)cc2o1 (stereo not drawn)
active: [3] 89.7 µM | [6] 67.3 µM | [8] 82 µM | [18] 59.5 µM | MYC, MYC (gene 4609) 17.3 µM | [12] 50 µM | [16] 67.2 µM
not listed: [4]
inactive: all other assays above

COC(=O)CC(=O)OC
active: [12] 50 µM
not listed: [13]
inactive: all other assays above

CCCCCCCCO
active: [5] 83.9 µM
not listed: [11] | [13] | [17]
inactive: all other assays above

Cc1ccc(N)cc1O
active: [18] 31.8 µM
not listed: [13] | [17]
inactive: all other assays above

CC(C)CCCCCCCOC(=O)CCCCC(=O)OCCCCCCCC(C)C
not listed: [11]
inactive: all other assays above

CC[C@H]1OC(=O)[C@H](C)[C@@H](O[C@H]2C[C@@](C)(OC)[C@@H](O)[C@H](C)O2)[C@H](C)[C@@H](O[C@@H]2O[C@H](C)C[C@H](N(C)C)[C@H]2O)[C@](C)(O)C[C@@H](C)C(=O)[C@H](C)[C@@H](O)[C@]1(C)O
not listed: [7]
inactive: all other assays above

CCOC(=O)CC(CC(=O)OCC)(OC(C)=O)C(=O)OCC
not listed: [4]
inactive: all other assays above

O=C1CCC(N2C(=O)c3ccccc3C2=O)C(=O)N1 (stereo not drawn)
not listed: [11] | [17]
inactive: all other assays above
